Measured values: PubChem BioAssay

target: Neurogenic locus notch homolog protein 2 (Homo sapiens) (UniProt Q04721); assay: Notch2 binders on small-molecule microarrays, primary screen, biochemical, small-molecule microarray, 635 nm fluorescence, stem cell growth factors (AID 1073); details: Notch2 binding, higher = more signal
Sequence (Q04721 whole entry, looked up): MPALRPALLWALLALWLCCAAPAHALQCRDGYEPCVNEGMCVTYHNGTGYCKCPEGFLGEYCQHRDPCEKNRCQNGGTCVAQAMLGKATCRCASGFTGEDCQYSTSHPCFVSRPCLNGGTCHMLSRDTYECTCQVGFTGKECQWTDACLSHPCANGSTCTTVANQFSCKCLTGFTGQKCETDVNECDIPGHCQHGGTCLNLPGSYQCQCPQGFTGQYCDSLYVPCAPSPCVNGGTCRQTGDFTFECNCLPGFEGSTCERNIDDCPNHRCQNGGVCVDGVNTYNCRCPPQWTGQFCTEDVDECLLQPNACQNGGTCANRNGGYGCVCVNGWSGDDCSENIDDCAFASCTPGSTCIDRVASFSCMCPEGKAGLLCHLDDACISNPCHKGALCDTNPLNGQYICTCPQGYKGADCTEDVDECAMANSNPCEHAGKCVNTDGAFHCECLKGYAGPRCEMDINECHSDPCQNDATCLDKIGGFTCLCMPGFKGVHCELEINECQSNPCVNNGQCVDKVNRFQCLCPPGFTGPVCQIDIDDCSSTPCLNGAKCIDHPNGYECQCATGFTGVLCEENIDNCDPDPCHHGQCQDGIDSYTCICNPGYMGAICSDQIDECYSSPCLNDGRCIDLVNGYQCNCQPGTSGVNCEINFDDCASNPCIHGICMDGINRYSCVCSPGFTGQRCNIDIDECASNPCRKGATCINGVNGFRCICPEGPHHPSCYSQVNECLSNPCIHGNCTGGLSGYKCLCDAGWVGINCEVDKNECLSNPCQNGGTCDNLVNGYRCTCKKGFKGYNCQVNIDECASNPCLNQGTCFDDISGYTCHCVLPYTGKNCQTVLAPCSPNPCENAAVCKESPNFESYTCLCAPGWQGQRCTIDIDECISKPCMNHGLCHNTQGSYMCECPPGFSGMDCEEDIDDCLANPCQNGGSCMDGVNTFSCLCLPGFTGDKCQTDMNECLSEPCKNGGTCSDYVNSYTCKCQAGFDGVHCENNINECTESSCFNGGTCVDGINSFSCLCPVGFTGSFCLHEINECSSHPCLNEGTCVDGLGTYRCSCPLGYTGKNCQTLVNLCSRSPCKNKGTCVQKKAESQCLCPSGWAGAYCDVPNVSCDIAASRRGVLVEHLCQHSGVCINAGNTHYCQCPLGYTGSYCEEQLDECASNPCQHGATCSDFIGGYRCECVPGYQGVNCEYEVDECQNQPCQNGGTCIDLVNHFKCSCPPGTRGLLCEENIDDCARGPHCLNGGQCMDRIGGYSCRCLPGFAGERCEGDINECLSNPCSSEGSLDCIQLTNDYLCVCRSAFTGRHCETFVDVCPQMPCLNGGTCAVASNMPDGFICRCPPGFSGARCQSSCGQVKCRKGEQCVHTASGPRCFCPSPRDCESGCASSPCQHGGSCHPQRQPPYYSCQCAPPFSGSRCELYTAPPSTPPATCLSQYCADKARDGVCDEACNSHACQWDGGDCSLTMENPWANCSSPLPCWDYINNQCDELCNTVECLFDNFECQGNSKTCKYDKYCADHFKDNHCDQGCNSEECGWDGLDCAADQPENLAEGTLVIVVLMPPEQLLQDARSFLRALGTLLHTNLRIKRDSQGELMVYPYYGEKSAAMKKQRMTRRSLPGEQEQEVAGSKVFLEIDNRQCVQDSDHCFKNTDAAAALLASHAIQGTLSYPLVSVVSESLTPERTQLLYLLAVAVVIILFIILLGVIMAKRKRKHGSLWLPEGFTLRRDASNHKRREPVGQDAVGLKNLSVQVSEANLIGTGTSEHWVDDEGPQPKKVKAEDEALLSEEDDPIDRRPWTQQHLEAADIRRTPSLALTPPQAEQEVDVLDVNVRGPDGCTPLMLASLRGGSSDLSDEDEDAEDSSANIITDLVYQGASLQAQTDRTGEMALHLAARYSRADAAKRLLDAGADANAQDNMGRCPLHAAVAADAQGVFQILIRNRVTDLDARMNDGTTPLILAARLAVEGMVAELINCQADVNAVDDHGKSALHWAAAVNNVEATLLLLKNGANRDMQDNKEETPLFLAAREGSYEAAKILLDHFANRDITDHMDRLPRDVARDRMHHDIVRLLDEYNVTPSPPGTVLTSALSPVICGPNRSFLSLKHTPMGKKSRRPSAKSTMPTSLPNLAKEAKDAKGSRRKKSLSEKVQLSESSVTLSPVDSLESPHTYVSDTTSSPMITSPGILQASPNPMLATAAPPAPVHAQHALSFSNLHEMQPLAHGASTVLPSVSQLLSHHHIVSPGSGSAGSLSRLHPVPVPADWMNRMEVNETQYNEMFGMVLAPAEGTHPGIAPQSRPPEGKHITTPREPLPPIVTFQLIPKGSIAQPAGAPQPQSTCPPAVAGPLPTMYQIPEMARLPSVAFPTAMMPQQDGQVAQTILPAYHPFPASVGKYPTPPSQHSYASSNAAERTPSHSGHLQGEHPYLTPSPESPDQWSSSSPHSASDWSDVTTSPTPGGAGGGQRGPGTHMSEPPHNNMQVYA

Q: For `CCOC(=O)C[C@H]1[C@H](OC(=O)c2cc3ccccc3oc2=O)[C@@H](NC(=O)c2ccc(-c3ccccc3)cc2)c2cc(OCCCO)ccc2N1C(=O)c1ccccc1`, which composite z-score is on record?
A: Its composite z-score is 1.36.

Q: Which composite z-score does the source give for `COC(=O)[C@@]1(Cc2ccc(OC)cc2)[C@H]2c3cc(C(=O)N(C)C)n(C[C@H](O)CO)c3C[C@H]2CN1C(=O)c1ccccc1` here?
A: Its composite z-score is 1.76.

Q: With `CC(C)[Si](C#C[Si](C(C)C)(C(C)C)C(C)C)(O[C@H](C)c1cn([C@H](CO)Cc2ccccc2)nn1)C(C)C` as the compound, how does the composite z-score read?
A: Its composite z-score is 0.203.

Q: `CCOC(=O)C1=CC[C@@H](c2ccccc2C(F)(F)F)N(S(=O)(=O)c2ccc(C)cc2)[C@H]1c1ccc(C#N)cc1` was tested. Which composite z-score did it give?
A: The composite z-score was 1.36.

Q: How did the composite z-score turn out when `C[N+](C)(C)CCCC[C@@H]1NC(=O)[C@H]2C[C@@H](C(=O)NCCCCCCN)[C@@H](c3ccc(O)cc3)N2C1=O` was run?
A: The composite z-score was 1.27.

Q: With `CC(C)N1CC=CC23O[C@@H]4C=CCOC(=O)[C@@H]4[C@H]2C(=O)N(CCCO)[C@@H]3C1=O` (stereo partly specified) as the compound, how does the composite z-score read?
A: The composite z-score was -0.671.

target: Pro-neuregulin-1, membrane-bound isoform (Homo sapiens) (UniProt Q02297); assay: NRG1 binders on small-molecule microarrays, primary screen, psychiatric disease protein project, biochemical, small-molecule microarray, fluorescence 635/667 (AID 1075); details: NRG1 binding, 635 nm fluorescence, higher = more signal;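 note: score combines 667 nm spot fluorescence with signal to noise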
Sequence (Q02297 whole entry, looked up, canonical isoform): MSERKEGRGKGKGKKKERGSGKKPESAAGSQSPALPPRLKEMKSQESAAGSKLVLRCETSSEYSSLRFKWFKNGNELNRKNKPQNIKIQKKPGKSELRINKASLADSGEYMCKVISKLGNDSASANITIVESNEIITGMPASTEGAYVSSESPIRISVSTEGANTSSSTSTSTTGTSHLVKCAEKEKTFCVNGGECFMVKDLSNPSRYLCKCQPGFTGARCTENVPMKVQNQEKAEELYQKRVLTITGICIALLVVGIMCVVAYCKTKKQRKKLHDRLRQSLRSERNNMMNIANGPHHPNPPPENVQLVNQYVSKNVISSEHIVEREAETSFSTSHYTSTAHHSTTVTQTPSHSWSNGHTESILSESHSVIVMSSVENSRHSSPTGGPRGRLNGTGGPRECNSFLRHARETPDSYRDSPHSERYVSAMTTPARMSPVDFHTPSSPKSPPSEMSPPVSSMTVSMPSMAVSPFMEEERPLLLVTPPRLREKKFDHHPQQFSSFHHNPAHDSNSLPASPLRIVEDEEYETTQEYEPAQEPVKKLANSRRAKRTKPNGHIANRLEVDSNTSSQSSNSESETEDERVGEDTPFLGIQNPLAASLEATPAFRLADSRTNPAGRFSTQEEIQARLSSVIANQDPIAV

Q: With `COC(=O)C(CC#Cc1ccc2c(c1)[C@]1(C(=O)N2)[C@H](C(=O)N2CCN(c3ncccn3)CC2)[C@H]2C(=O)O[C@H](c3ccccc3)[C@H](c3ccccc3)N2[C@@H]1c1ccc(OCCO)cc1)C(=O)OC` as the compound, how does the composite z-score read?
A: The composite z-score was 1.67.

Q: For `COCCOC(=O)N1C(=O)[C@@]2(c3cc(C#CC4=CCCCC4)ccc31)[C@H](c1ccccc1OCCO)N1[C@H](c3ccccc3)[C@H](c3ccccc3)OC(=O)[C@H]1[C@@H]2C(=O)N1CCCCCCC1`, which composite z-score is on record?
A: The composite z-score was 0.382.

Q: Which composite z-score does the source give for `CCOC(=O)C[C@H]1[C@H](OC(=O)c2ccc(C(=O)c3ccccc3)cc2)[C@@H](NC(=O)Cc2ccc(OC)cc2)c2cc(OCCCO)ccc2N1C(=O)c1ccccc1` here?
A: Its composite z-score is -0.104.

Q: `C=CC[C@@]1(C(=O)N2CCOCC2)N=C(c2ccc(OCCCO)cc2)O[C@@H]1c1ccccc1CN=[N+]=[N-]` was tested. Which composite z-score did it give?
A: The composite z-score was 1.53.

Q: For `NC(=O)NCC#Cc1ccc2c(c1)[C@]1(C(=O)N2)[C@H](C(=O)NC[C@H](O)c2ccccc2)[C@H]2C(=O)O[C@H](c3ccccc3)[C@H](c3ccccc3)N2[C@@H]1c1ccc(OCCO)cc1`, which composite z-score is on record?
A: The composite z-score was 0.897.

Q: Which composite z-score does the source give for `C=C(COC)/C(=C/C[C@H](OC(=O)c1ccncc1)c1ccccc1OCCO)c1cnc2ccccc2c1` here?
A: Its composite z-score is 1.47.

Q: `[N-]=[N+]=Nc1ccccc1C[C@]1(C(N)=O)N=C(c2ccc(OCCCO)cc2)O[C@H]1c1ccccc1N=[N+]=[N-]` was tested. Which composite z-score did it give?
A: The composite z-score was 1.42.

Q: How did the composite z-score turn out when `CN1C(=O)C2C=CC(C(O)c3ccccn3)N(N(c3ccccc3)c3ccccc3)C2C1=O` (stereo unspecified) was run?
A: Its composite z-score is 0.899.

Q: Which composite z-score does the source give for `NCCCCCCNC(=O)[C@@H]1C[C@@H]2C(=O)N[C@@H](CCCCN)C(=O)N2[C@@H]1c1cccc(OCCO)c1` here?
A: The composite z-score was 2.53.

Q: `O=C1N(Cc2ccccc2)c2ccccc2[C@@H]2OC(c3ccc(OCCCO)cc3)=N[C@]12Cc1ccccc1` was tested. Which composite z-score did it give?
A: The composite z-score was -0.329.

Q: Which composite z-score does the source give for `CCCCCCCCCCC(O)C1C=CC2C(=O)N(C)C(=O)C2N1NC(=O)OC(C)(C)C` (stereo unspecified) here?
A: Its composite z-score is 1.03.

Q: How did the composite z-score turn out when `OCCCC1=CC(c2ccc(CN3CCCC3)cc2)N(Cc2sc3ccccc3c2Cl)CC1` (stereo unspecified) was run?
A: Its composite z-score is 0.65.

Q: How did the composite z-score turn out when `[N-]=[N+]=Nc1ccccc1[C@@H]1OC(c2ccc(OCCCO)cc2)=N[C@]1(Cc1ccccc1)C(=O)NCC(O)CO` (stereo partly specified) was run?
A: Its composite z-score is 1.66.

Q: With `C=CCC(OC(C)=O)[C@@H]1[C@@H](N(Cc2cc3ccccc3o2)C(=O)c2ccc(-c3ccccc3)cc2)c2cc(OCCCO)ccc2N1C(=O)c1ccc2ccccc2c1` (stereo partly specified) as the compound, how does the composite z-score read?
A: The composite z-score was 0.0445.

Q: Which composite z-score does the source give for `Cc1cc(C)c(C(O)C2C=CC3C(=O)N(c4ccccc4)C(=O)C3N2Nc2ccc(C(C)C)cc2)c(C)c1` (stereo unspecified) here?
A: Its composite z-score is 1.91.

Q: How did the composite z-score turn out when `COc1cc(OC)c(C(O)C2C=CC3C(=O)N(c4ccccc4)C(=O)C3N2Nc2ccccc2)cc1Br` (stereo unspecified) was run?
A: The composite z-score was 1.66.

Q: `CO[C@H]1O[C@H](CO)[C@@H](OC(=O)Nc2ccccc2-c2ccccc2)[C@H](OC(=O)Nc2ccc3c(c2)OCO3)[C@H]1OC(=O)Nc1ccc2c(c1)OCO2` was tested. Which composite z-score did it give?
A: The composite z-score was 1.72.

Q: For `CC1CC/C=C\[C@H]2OC34C=CCN(c5ccc(Cl)cc5)C(=O)[C@H]3N(CCCCCO)C(=O)[C@]4(C)C2C(=O)O1` (stereo partly specified), which composite z-score is on record?
A: Its composite z-score is 0.332.

Q: For `CC(C)N1C(=O)c2ccccc2[C@@H](C(=O)NC2CC2)[C@@H]1c1ccc(CO)cc1`, which composite z-score is on record?
A: The composite z-score was 0.933.

Q: `COCCCNC(=O)[C@@]1(Cc2ccccc2CN=[N+]=[N-])N=C(c2ccc(OCCCO)cc2)O[C@H]1c1ccccc1` was tested. Which composite z-score did it give?
A: The composite z-score was 1.72.

Q: How did the composite z-score turn out when `COc1ccc([Si](C)(C)[C@@H]2[C@@H](CCO)O[C@]3(C(=O)N(Cc4ccc(N5CCCCC5=O)cc4)c4ccccc43)[C@H]2C)cc1` was run?
A: Its composite z-score is 0.919.

Q: `C=C(/C(=C/C[C@@H](OC(C)=O)c1cccc(OCCO)c1)c1cc(C(=O)OC)ccc1OC)C(C)C` was tested. Which composite z-score did it give?
A: Its composite z-score is -0.202.

Q: With `C=C(COC)C(=O)CC[C@@H](OC(=O)c1cccnc1)c1ccc(OCCO)cc1` as the compound, how does the composite z-score read?
A: The composite z-score was 0.403.

Q: Which composite z-score does the source give for `CN(C)c1ccc(C(O)C2C=CC3C(=O)N(c4ccccc4)C(=O)C3N2Nc2ccc([N+](=O)[O-])cc2)cc1` (stereo unspecified) here?
A: Its composite z-score is 1.42.

Q: How did the composite z-score turn out when `C=C[C@@H](COC(C)=O)N(C(=O)OC(C)(C)C)S(=O)(=O)c1ccc(Br)cc1` was run?
A: The composite z-score was 0.33.

Q: `CCCC[C@@H](O)C1=C(COc2ccccc2)C[C@H]2C(=O)N(C)C(=O)[C@H]2[C@H]1CO` was tested. Which composite z-score did it give?
A: The composite z-score was -0.665.

Q: How did the composite z-score turn out when `COC(=O)c1ccc([C@H](NC(=O)c2ccco2)[C@]2(C)C[C@H]2C2CCCCC2)cc1` was run?
A: Its composite z-score is 1.12.

Q: `COc1ccc(CN(C2=CC[C@@]3(C(N)=O)C(=O)C(Cl)=C(Cl)C(=O)[C@@]3(C#N)C2)S(=O)(=O)c2ccc(Br)cc2)cc1` was tested. Which composite z-score did it give?
A: The composite z-score was 0.914.

Q: With `COC(=O)c1cn(C[C@@H](Cc2ccccc2)NC(=O)N[C@H](CO)CCc2oc(C(C)=O)c(C(=O)OC)c2C(=O)OC)nn1` as the compound, how does the composite z-score read?
A: Its composite z-score is 0.165.

Q: `CCOC(=O)C[C@H]1[C@H](OC(=O)c2cc3ccccc3oc2=O)[C@@H](NC(=O)c2ccc(-c3ccccc3)cc2)c2cc(OCCCO)ccc2N1C(=O)c1ccccc1` was tested. Which composite z-score did it give?
A: The composite z-score was 0.687.

Q: Which composite z-score does the source give for `COC(=O)[C@@]1(Cc2ccc(OC)cc2)[C@H]2c3cc(C(=O)N(C)C)n(C[C@H](O)CO)c3C[C@H]2CN1C(=O)c1ccccc1` here?
A: Its composite z-score is 1.25.

Q: With `CC(C)[Si](C#C[Si](C(C)C)(C(C)C)C(C)C)(O[C@H](C)c1cn([C@H](CO)Cc2ccccc2)nn1)C(C)C` as the compound, how does the composite z-score read?
A: Its composite z-score is 0.183.

Q: `CCOC(=O)C1=CC[C@@H](c2ccccc2C(F)(F)F)N(S(=O)(=O)c2ccc(C)cc2)[C@H]1c1ccc(C#N)cc1` was tested. Which composite z-score did it give?
A: The composite z-score was 0.988.

Q: `C[N+](C)(C)CCCC[C@@H]1NC(=O)[C@H]2C[C@@H](C(=O)NCCCCCCN)[C@@H](c3ccc(O)cc3)N2C1=O` was tested. Which composite z-score did it give?
A: Its composite z-score is 1.99.

Q: How did the composite z-score turn out when `CC(C)N1CC=CC23O[C@@H]4C=CCOC(=O)[C@@H]4[C@H]2C(=O)N(CCCO)[C@@H]3C1=O` (stereo partly specified) was run?
A: The composite z-score was 1.57.
